In PubChem BioAssay (NCATS):
Inconclusive results are not listed. Entries that show only a call come without a potency. The source made the active and inactive calls. Calls follow the shape of the dose curve; as a rule, active = well fitted cell-killing curve with a large enough effect; inconclusive = small, poorly fitted or top-dose-only effect; inactive = no such curve, though single readings can be large or run the other way.

assay: qHTS of pediatric cancer cell lines to identify multiple opportunities for drug repurposing: Primary screen for Rh41 cells (AID 1347108); conditions: Rh41 rhabdomyosarcoma viability, CellTiter-Glo luminescence, 48 h; series mostly up to 46 µM; also: nearly all actives have a fitted effect of over 70% in size;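 as to activity change, negative = cytotoxic: luminescence drop marks cytotoxic hits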
Text: Drug repurposing or repositioning has been offered as a strategy for drug development in oncology programs. This approach has special potential for childhood cancers and other rare or orphan diseases, where the expected return on new drug development has been a disincentive to pharmaceuticals. […] In this project we exploit the poly-pharmacology of drugs to discover new indications via phenotypic screening of a panel of 19 well-characterized cell lines derived from solid tumors seen in children and adolescents. The goal is to identify approved drugs with previously unrecognized anticancer properties that has the potential to reveal new mechanisms and biological processes involved in carcinogenesis or drug resistance. We employed a titration-based paradigm (quantitative high-throughput screening or qHTS), where all compounds were tested at multiple concentrations for their effect on cell viability. Concentration-response curves (CRCs) were derived directly from the primary screen, and both potency and efficacy values were used to identify compounds with robust bioactivity profiles. We screened the NIH Chemical Genomics Center (NCGC) Pharmaceutical Collection (NPC) and Mechanism Interrogation Plate (MIPE) small molecule collections of approved and investigational compounds against these cell lines; and measured metabolically active cells after 48 hours of compound treatment as a proxy for cell viability. […] Assay Submitter: Nathalia J. Martinez, National Center for Advancing Translational Sciences, National Institutes of Health, Rockville, MD, USA; email: natalia.martinez@nih.gov Shen, M et al. Quantitative high-throughput phenotypic screening of pediatric cancer cell lines identifies multiple opportunities for drug repurposing. Oncotarget 2017 Dec 19;9(4):4758-4772. PMID 29435139.
The cells were obtained from University of North Carolina (UNC), Pediatric Preclinical Testing Program (PPT), and Coriell Institute (CI). qHTS cell viability assay: Cells were assayed in growth media at a density of 500-1,000 cells/well. Five microliters of cells were dispensed into 1,536-well, white, solid-bottom, TC-treated plates (Greiner Bio One) using a multidrop dispenser and incubated at 37 degrees C, 5% CO2, under a humidified atmosphere for 5 hours. Twenty-three nanoliters of compounds and controls (neutral control DMSO or positive control bortezomib at final concentration of 2.3 µM) were subsequently transferred by Kalypsys pintool. For primary screens, the MIPE collection was tested at 11-point dilutions (final concentrations range from 0.78 nM to 46 µM) and the NPC collection at 8-point dilutions (final concentrations range from 0.59 nM to 46 µM). Compounds tested in follow-up screens were assayed at 11-point dilutions. Cells were incubated for 48 hours, followed by addition of 3 µL of CellTiter-Glo (Promega). After a 15 min incubation at room temperature, samples were analyzed for luminescence intensity using a ViewLux High-throughput CCD imager equipped with clear filters.
Potency is read from the fitted curve at half-maximal effect.

Compound | Potency | activity change, negative = cytotoxic
Cn1cc(S(C)=O)c(=O)c2ccc(F)cc21 (stereo not given) | inactive | –
COc1ccc2c(c1)CCCC2=O | inactive | –
CN1C(=O)CC(C)(c2ccccc2)C1=O (stereo not given) | inactive | –
CC(COc1ccccc1)NN (stereo not given) | inactive | –
CN1Cc2cc(C(=O)N3CCC(C4CCNCC4)CC3)ccc2NC(CC(=O)O)C1=O (stereo not given) | inactive | –
CC(C)CCCC(C)NCCC(C)C (stereo not given) | inactive | –
CCCCC(CC)CNC(=O)CC(C)OC(=O)CCC(=O)O (stereo not given) | inactive | –
CCCCC(O)/C=C(C)/C=C/C=C/C(=O)N1CCCC1=O (stereo not given) | inactive | –
Clc1ccc2c(c1)Nc1ccccc1S2 | inactive | –
Nc1ccc(C(=O)N2CC3CC(CN(Cc4ccccc4)C3)C2)cc1 | inactive | –
CCOc1ccc(NS(=O)(=O)c2ccc(N)cc2)nn1 | inactive | –
Cc1ccc2c(Cl)cc(Cl)c(O)c2n1 | inactive | –
CCN1CCCC1CN (stereo not given) | inactive | –
CC(=O)O[C@@H]1CC2C3CCc4cc(OC(=O)c5ccccc5)ccc4C3CCC2(C)[C@H]1OC(C)=O (stereo not given in full) | inactive | –
O=C(CCC1CCN(Cc2ccccc2)CC1)c1ccc2c(c1)NCCCC2 | inactive | –
COC(=O)c1cc(S(N)(=O)=O)ccc1OC | inactive | –
O=C(OCC(COC(=O)c1cccnc1)(COC(=O)c1cccnc1)COC(=O)c1cccnc1)c1cccnc1 | inactive | –
CC(C)NCCCC1(C(N)=O)c2ccccc2-c2ccccc21 | inactive | –
CN(C)CCOC1=Cc2ccccc2Sc2ccc(Cl)cc21 | inactive | –
Cc1ccc(/C=N/n2c(-c3ccccc3)csc2=S)cc1 | inactive | –

Compound | Potency | activity change, negative = cytotoxic
CC(=O)OC/C=C(C)/C=C/C=C(C)/C=C/C1=C(C)CCCC1(C)C | inactive | –
O=C(O)c1ccccc1Nc1cc(Cl)ccc1C(=O)O | 11.6 µM (active) | –
C#Cc1ccc(-c2ccccc2F)cc1 | inactive | –
CC1CN(c2cc3c(cc2F)c(=O)c(C(=O)O)cn3-c2ccc(F)cc2F)CCN1 (stereo not given) | – | 11.4% [at 4.84 µM] (inactive)
CC(C)C[C@@H]1[C@H](c2ccccc2)OC(=O)N1CCCN1CCCCCC1 | inactive | –
CC(=O)O[C@H]1CC[C@@]2(C)C(=CC[C@@H]3[C@@H]2CC[C@]2(C)C(C(C)=O)=CC[C@@H]32)C1 | inactive | –
CCCCC(=O)OCC(=O)[C@H]1[C@H](C)C[C@H]2[C@@H]3C[C@H](F)C4=CC(=O)C=C[C@]4(C)[C@@]3(F)[C@@H](O)C[C@@]21C | inactive | –
CO/N=C(/C(=O)N[C@@H]1C(=O)N2C(C(=O)O)=C(Cn3nnc(C)n3)CS[C@H]12)c1csc(N)n1 | inactive | –
CN1Cc2cc(C(=O)N3CCC(C4CCNCC4)CC3)ccc2N[C@@H](CC(=O)O)C1=O | inactive | –
OCc1cccnc1 | inactive | –
Nc1ncnc2nc[nH]c12 | inactive | –
COc1cc(/C=C/C(N)=O)cc(OC)c1OC | inactive | –
C[C@H]1C[C@H](O)c2ccsc2S1(=O)=O | inactive | –
O=c1[nH]c2ccccc2c(=O)n1CCCl | inactive | –
C[C@H]1NCc2cc(-c3ccc4c(=O)c(C(=O)O)cn(C5CC5)c4c3OC(F)F)ccc21 | inactive | –
COC(=O)/C=C(/C)N | inactive | –
C=CCOc1cc(Cl)ccc1C(=O)NCCN(CC)CC | inactive | –
O=C(c1ccco1)N1CCNCC1 | inactive | –
O=C(O)Cn1c(=O)n(Cc2ccc(Br)cc2F)c(=O)c2ccc(Cl)cc21 | inactive | –
C[C@@H]1C[C@H]2[C@@H]3CCC4=CC(=O)C=C[C@]4(C)[C@@]3(F)[C@@H](O)C[C@]2(C)[C@@]1(O)C(=O)COC(=O)c1ccncc1 | inactive | –
